AmpC no deterg = qHTS Inhibitors of AmpC Beta-Lactamase (assay without detergent); P00811; Potency, µM (top dose mostly 57.1 µM), actives largely listed as inhibitors; AmpC nitrocefin hydrolysis, absorbance 480 nm, 0.0001% Triton; AID 485341, 2010; actives 0.52% (n = 330,000); note: nearly all actives have a fitted effect of over 20% in size
Target sequence (P00811 whole entry, looked up): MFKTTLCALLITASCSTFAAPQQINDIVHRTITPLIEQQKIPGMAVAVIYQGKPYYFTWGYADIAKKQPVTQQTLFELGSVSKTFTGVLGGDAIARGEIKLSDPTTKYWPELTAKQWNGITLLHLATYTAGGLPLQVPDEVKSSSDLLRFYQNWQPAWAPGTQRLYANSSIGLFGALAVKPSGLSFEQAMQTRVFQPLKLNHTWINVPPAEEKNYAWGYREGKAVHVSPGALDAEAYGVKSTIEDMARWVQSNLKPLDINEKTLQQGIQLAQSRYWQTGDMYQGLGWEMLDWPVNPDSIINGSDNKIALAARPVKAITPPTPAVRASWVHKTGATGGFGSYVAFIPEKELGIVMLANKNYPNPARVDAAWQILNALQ
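20 mM phosphate pH 7.0 + 0.01% (detergent screen) or 0.0001% Triton X-100; 5.3 nM AmpC reagent; cpd preinc 15 min RT; nitrocefin (800 uM stock) to start; A480 q20 s × 4 min; Activity was normalised to no-enzyme and no-compound control wells.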
Sm TGR inh = qHTS Assay for the Inhibitors of Schistosoma Mansoni Peroxiredoxins; Schistosoma mansoni thioredoxin glutathione reductase (TGR), Q962Y6; purified TGR, DTNB reduction, TNB absorbance 405 nm; Potency, µM (doses to about 114 µM), actives largely listed as inhibitors; actives 3% (n = 360,000); AID 485364, 2010; note: nearly all actives have a fitted effect of over 60% in size
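Kinetic colorimetric format: TGR-catalysed, NADPH-driven DTNB reduction monitored via TNB absorbance. Enzyme dispensed at 20 nM; compound exposure 15 min at room temperature before reaction start.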
AmpC inh detg = qHTS Inhibitors of AmpC Beta-Lactamase (assay with detergent). P00811. AmpC hydrolysis of nitrocefin, absorbance 480 nm, 0.01% Triton. Potency, µM (titrated, usually from 114 µM), usual class: inhibitors. actives 0.041% (n = 370,000); note: nearly all actives have a fitted effect of over 25% in size
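20 mM phosphate pH 7.0 + 0.01% (detergent screen) or 0.0001% Triton X-100; 5.3 nM AmpC reagent; cpd preinc 15 min RT; nitrocefin (800 uM stock) to start; A480 q20 s × 4 min; Activity was normalised to no-enzyme and no-compound control wells.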
Tb PYK inh = qHTS of Trypanosoma Brucei Inhibitors; TbPYK enzyme, Kinase-Glo Plus ATP luminescence, 45 min; Potency, µM (doses to about 76.8 µM), actives largely listed as inhibitors; actives 0.12% (n = 410,000); AID 624173, 2012; pyruvate kinase (Trypanosoma brucei), Q57TT1; note: nearly all actives have a fitted effect of over 50% in size
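Activity of T. brucei pyruvate kinase was followed by Kinase-Glo Plus luminescence after the enzyme reacted 45 min at room temperature with 130 uM ADP (final) and substrate. Test compounds were added before ADP at multiple concentrations.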
RE007 growth inh = qHTS Assay for Inhibitors of the HIV-1 protein Vpr; S. pombe RE007 Vpr strain, BacTiter-Glo ATP luminescence, 24 h; Potency, µM (series often up to 92.2 µM), actives largely listed as inhibitors; actives 0.21% (n = 360,000); active = well fitted falling curve with a large enough effect; inconclusive = small, poorly fitted or top-dose-only effect; inactive = no such curve, though single readings can be large or run the other way; note: nearly all actives have a fitted effect of over 50% in size
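Fission yeast RE007 carrying one integrated HIV-1 vpr copy, seeded at OD 0.01 in PMG+AL medium with 23 nL pinned compound. Grown 24 h at 30 degrees; viability read by BacTiter-Glo luminescence after 5 min.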
SARS PLpro yeast = qHTS of Yeast-based Assay for SARS-CoV PLP; S. cerevisiae expressing SARS-CoV PLpro, growth rescue; Potency, µM (titrated, usually from 32.9 µM), usual class: activators; actives 0.19% (n = 330,000); calls by dose curve; note: nearly all actives have a fitted effect of over 55% in size
Hits are given with their value; ! = not active in a repeat; [ ] = another dose, or the depositor's remark. Compounds with a hit are over-represented: about 3.3% of the library has one in this group of screens. Unless noted, calls come from the whole dose curve; as a rule, active = well fitted curve in the direction sought with a large enough effect; inconclusive = small, poorly fitted or top-dose-only effect, or another doubt; inactive = no such curve, though single readings can be large; an effect the other way counts as inactive or inconclusive.

For CCCCN1CC(O)C(O)C(O)C1CO (stereo not given) the results were Tb PYK inh inactive.
O=C(/C=C/c1ccco1)NCc1ccccn1 was read as AmpC no deterg inactive, Sm TGR inh 3.5µM, AmpC inh detg inactive, Tb PYK inh inactive, RE007 growth inh inactive and SARS PLpro yeast inactive.
CCN(c1cccc(C)c1)S(=O)(=O)c1ccc2[nH]cc(C(=O)NCCCOC)c(=O)c2c1 was read as Sm TGR inh inactive, AmpC inh detg inactive and Tb PYK inh inactive.
`Nc1ccc(C(=O)O)c(O)c1` gave AmpC no deterg inactive, Sm TGR inh 3.5µM!, AmpC inh detg inactive, Tb PYK inh inactive, RE007 growth inh inactive[18.4 µM] and SARS PLpro yeast inactive.
Screening CCc1cc2ccccc2nc1Cl returned AmpC no deterg inactive, AmpC inh detg inactive, Tb PYK inh inactive, RE007 growth inh inactive and SARS PLpro yeast inactive.
`O=C1N(Cc2cccc(Cl)c2)C[C@@H]2C[C@@H](c3ccccn3)N3CCC[C@@]123` gave AmpC no deterg inactive, Sm TGR inh 10µM, AmpC inh detg inactive, Tb PYK inh inconclusive, RE007 growth inh inactive and SARS PLpro yeast inactive.
Screening CC[C@H](C)[C@H]1O[C@]2(CC[C@@H]1C)C[C@@H]1C[C@@H](C/C=C(\C)[C@H](O[C@@H]3C[C@H](OC)[C@H](O[C@@H]4C[C@H](OC)[C@@H](O)[C@H](C)O4)[C@H](C)O3)[C@@H](C)/C=C/C=C3\CO[C@@H]4[C@H](O)C(C)=C[C@@H](C(=O)O1)[C@]34O)O2 returned Tb PYK inh inactive.
Screening CCCCn1cc(S(=O)(=O)c2ccc(C)c(C)c2)c(=O)c2cc(F)c(N3CCN(C)CC3)cc21 returned Sm TGR inh inactive, AmpC inh detg inactive and Tb PYK inh inactive.
Cc1cc(NC(=O)CSc2nc(-c3cccs3)cc(C(F)(F)F)n2)no1 was read as AmpC no deterg inactive, Sm TGR inh inactive, AmpC inh detg inconclusive, Tb PYK inh inactive, RE007 growth inh inactive and SARS PLpro yeast inactive.
`COc1ccc(OC)c(CCNc2nc3cc(OC)c(OC)cc3c3nc(-c4cccnc4)nn23)c1` gave Sm TGR inh inactive, AmpC inh detg inactive and Tb PYK inh inactive.
`CCC(C)(C)n1nnnc1C(c1ccc(C)cc1)N1CCC(C)CC1` (stereo not given) gave AmpC no deterg inactive, Sm TGR inh inactive, AmpC inh detg inconclusive, Tb PYK inh inactive, RE007 growth inh inactive and SARS PLpro yeast inactive.
`Oc1ccc(/C=N/Nc2ccc3ccccc3c2)c(O)c1` gave AmpC no deterg inactive, Sm TGR inh 45µM, AmpC inh detg inactive, Tb PYK inh inactive, RE007 growth inh inactive and SARS PLpro yeast inactive.
`COc1cc(/C=C/CN2CCN(Cc3ccc(C)o3)C(CCO)C2)ccc1O` (stereo not given) gave AmpC no deterg inactive, Sm TGR inh 13µM, AmpC inh detg inactive, Tb PYK inh inactive, RE007 growth inh inactive and SARS PLpro yeast inactive.
`COc1ccc2ccc3c(c2c1)N=CC1(O3)N(C)c2ccccc2C1(C)C` (stereo not given) gave AmpC no deterg inactive, Sm TGR inh 22.4µM, AmpC inh detg inconclusive, Tb PYK inh inactive, RE007 growth inh inactive and SARS PLpro yeast inactive.
Cc1cccc[n+]1C1C(c2ccccc2)C(C#N)=C(C(=C=[N-])C#N)NC1(O)C1CC1 (stereo not given) was read as AmpC no deterg inactive, Sm TGR inh 5.6µM, AmpC inh detg inactive, Tb PYK inh inactive, RE007 growth inh inactive and SARS PLpro yeast inactive.
For CCc1ccccc1N(C)C(=O)c1cc2c(Cl)nc3ccc(C)cc3c2s1 the results were Sm TGR inh inactive, AmpC inh detg inactive and Tb PYK inh inactive.
COc1ccc(Oc2nc3c(C)cccn3c(=O)c2/C=C(\C#N)c2nc3ccccc3[nH]2)cc1 was read as Sm TGR inh inactive, AmpC inh detg inactive and Tb PYK inh inactive.

From PubChem
